Reference: PubChem BioAssay (NCATS)
Records with an inconclusive call do not appear. Active and inactive are the calls of the source. Unless noted, calls come from the whole dose curve.

Tests used:
[1] = target: Peroxisome proliferator-activated receptor delta (Homo sapiens) (UniProt Q03181); test: qHTS assay for small molecule agonists of peroxisome proliferator-activated receptor delta signaling (AID 588534);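 note: 0% = DMSO basal wells and 100% = positive control agonist at 10 µM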
Outline: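 Agonist-mode qHTS; reporter cells, 5 hrs 37 C pre-incubation; compound titration, 18 hrs 37 C; CCF4 dye, 2 hrs RT; fluorescence read. EC50/efficacy via Hill fit.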

[2] = qHTS assay for small molecule antagonists of peroxisome proliferator-activated receptor delta signaling (AID 588535; active = well fitted inhibition curve with a large enough effect in the signal ratio, with a control signal flat, not every such curve was filed as active; the % refers to the signal ratio;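 for max response: cells co-treated with a PPAR-delta agonist as stimulator during compound exposure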); conditions: HEK293T PPARd-UAS-bla, beta-lactamase FRET ratio, 18 h; 460 nm channel
Outline: (§1)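 Titrations were run on PPAR-delta-UAS-bla HEK293T cells in charcoal/dextran-stripped serum, incubated 18 h at 37 C. CCF4 fluorescence (460/530 nm) after 2 h RT; Hill equation yields IC50 and maximal response.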

[3] = target: Peroxisome proliferator-activated receptor delta (Homo sapiens) (UniProt Q03181); test: as above
Outline: as §1

[4] = target: Vitamin D3 receptor (Homo sapiens) (UniProt P11473); test: qHTS assay for small molecule agonists of vitamin D receptor signaling (AID 588543);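 note: 0% = DMSO basal and 100% = reference agonist control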
Outline: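 qHTS in agonist mode: compound titrations stimulate a VDR-driven β-lactamase reporter in HEK293T cells over 16 h at 37 °C. Response normalized to 50 nM 1α,25-dihydroxyvitamin D3 = 100%, DMSO = 0%; Hill fitting gives EC50 and maximal response.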

[5] = qHTS assay for small molecule agonists of retinoid X receptor alpha signaling (AID 588544); conditions: HEK293T RXRa-UAS-bla, beta-lactamase reporter, 18 h; 530 nm emission;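 for activation: 0% = DMSO basal wells and 100% = reference agonist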
[6] = target: Retinoic acid receptor RXR-alpha (Homo sapiens) (UniProt P19793); test: as above
[7] = target: Thyroid hormone receptor beta (Homo sapiens) (UniProt P10828); test: qHTS assay for small molecule agonists of thyroid hormone receptor beta signaling (AID 588545)
Outline: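 Agonist activity was read as beta-lactamase CCF4 fluorescence (405 ex, 460/530 em), scaled between DMSO (0%) and 10 nM T3 (100%), then Hill-fitted for EC50 and efficacy. HEK 293 TR-UAS-bla cells in 2% charcoal/dextran FBS medium were exposed 18 h at 37 C.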

[8] = qHTS assay for small molecule antagonists of retinoid X receptor alpha signaling (AID 588546; active = well fitted inhibition curve with a large enough effect in the signal ratio, with a control signal flat, not every such curve was filed as active; the % refers to the signal ratio;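 note: cells stimulated with 9-cis-retinoic acid as agonist; % is set by controls: 0 for no effect and ±100 for the full control effect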); conditions: HEK293T RXRa-UAS-bla, beta-lactamase ratio, antagonist mode; measured here: W530 green channel, cytotoxicity proxy
Outline: (§2)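 Beta-lactamase reporter inhibition, read as CCF4 fluorescence ratio (ex 405, em 460/530 nm) after 2 h at RT. HEK293T UAS-bla cells, 2500/well, were stimulated with 9-cis-RA at 500 or 100 nM final alongside test compound for 18 h at 37 C.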

[9] = target: Retinoic acid receptor RXR-alpha (Homo sapiens) (UniProt P19793); test: as above; conditions: HEK293T RXRa-UAS-bla, beta-lactamase ratio, antagonist mode
Outline: as §2

[10] = target: Thyroid hormone receptor beta (Homo sapiens) (UniProt P10828); test: qHTS assay for small molecule antagonists of thyroid hormone receptor beta signaling (AID 588547; active = well fitted inhibition curve with a large enough effect in the signal ratio, with a control signal flat, not every such curve was filed as active; the % refers to the signal ratio;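 note: cells stimulated with 0.4 nM T3 agonist during compound exposure; series mostly up to about 77 µM; % is set by controls: 0 for no effect and ±100 for the full control effect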); conditions: TR-UAS-bla HEK293, beta-lactamase ratio, antagonist mode, 18 h
Outline: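 Inhibition of T3-driven (0.4nM final) beta-lactamase reporter activity was measured over 0.59 nM to 92 uM compound after 18 h at 37 C. The cells were GripTite HEK293 TR-UAS-bla in charcoal/dextran-stripped serum, with CCF4 ratio read-out and IC50 from Hill fits.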

[11] = qHTS assay for small molecule activators of the nuclear factor-kappa B (NF-kB) signaling pathway (AID 651749; active = well fitted activation curve with a large enough effect in the signal ratio; the % refers to the signal ratio; note: series mostly up to about 77 µM; % of control where 0% means no effect); conditions: NF-kB-bla ME-180 cells, beta-lactamase FRET ratio, 16 h; activation: stronger effect = higher value
Outline: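 Activation measured after 16 hr compound treatment at 37C, 5% CO2, of 2,000 ME-180 cells/well stably expressing an NF-kB response element–driven beta-lactamase reporter, via FRET-disruption fluorescence.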

[12] = qHTS assay for environmental chemicals that activate the Aryl hydrocarbon Receptor (AhR) signaling pathway (AID 651777; active = well fitted curve in the direction sought with a large enough effect; an effect the other way counts as inactive or inconclusive; note: nearly all actives have a fitted effect of over 15% in size; note: potency is the fitted concentration of half-maximal effect; for activation: % of control where 0% means no effect); conditions: 1A2-DRE human hepatoma cells, luciferase, 24 h; activation: stronger effect = higher value
Outline: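 1A2-DRE human hepatoma reporter line; 1,200 cells/well; cmpd or DMSO 24 h, 37 C/5% CO2; One-Glo 30 min RT; luciferase lum.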

[13] = target: Peroxisome proliferator-activated receptor alpha (Homo sapiens) (UniProt Q07869); test: qHTS assay for small molecule agonists of the peroxisome proliferator-activated receptor alpha (PPARalpha) signaling pathway (AID 651778; active = well fitted curve in the direction sought with a large enough effect; an effect the other way counts as inactive or inconclusive; note: % of control where 0% means no effect); conditions: PathHunter PPARalpha complementation, chemiluminescence, 6 h; max response: stronger effect = higher value
Outline: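 Chemiluminescence from complemented enzyme reported PPARalpha activation in cells after 6 hr of compound treatment at 37 C. The detection reagent was incubated for 60 min at room temperature, and compounds were scored as agonists.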

[14] = qHTS assay for small molecule agonists of the antioxidant response element (ARE) signaling pathway measured by Nrf2-dependant transcriptional activity (AID 720636; active = well fitted curve in the direction sought with a large enough effect in the repeat runs; an effect the other way counts as inactive or inconclusive;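 note: HepG2 cells with an ARE-driven luciferase reporter; % of control where 0% means no effect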)
Outline: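 Cells: ARE-luc HepG2 with Nrf2-responsive luciferase. Medium contained 1% dialyzed FBS. Compound exposure lasted 16 hr at 37 C and 5% CO2, followed by ONE-Glo luciferase detection.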

[15] = qHTS assay for small molecule agonists of the antioxidant response element (ARE) signaling pathway measured by Nrf2-dependant transcriptional activity - cell viability counter screen (AID 720653; active = well fitted curve in the direction sought with a large enough effect in the repeat runs; an effect the other way counts as inactive or inconclusive; note: % is set by controls: 0 for no effect and ±100 for the full control effect); conditions: ARE-bla HepG2 viability, CellTiter-Glo ATP luminescence, 16 h; max response: stronger effect = lower value
Outline: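 Cytotoxicity counter screen: intracellular ATP quantified by CellTiter-Glo luminescence in the same ARE-bla HepG2 plates, after 16 h compound exposure and a 2 h beta-lactamase substrate step.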

[16] = qHTS assay for cell viability of HEK293 cells (AID 743288; active = well fitted curve in the direction sought with a large enough effect; an effect the other way counts as inactive or inconclusive; note: % is set by controls: 0 for no effect and ±100 for the full control effect; nearly all actives have a fitted effect of over 50% in size); conditions: ATP luminescence (CellTiter-Glo), 18 h; max response: stronger effect = lower value
Outline: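 Quantitative high-throughput screen: compounds were pinned onto parental HEK293 cells (2,000 per well) after a minimum 5 h settling at 37 C, incubated 18 h at 37 C, and intracellular ATP measured by luciferase luminescence.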

[17] = qHTS assay for cell viability of the p53RE-bla HCT-116 cell line (AID 743292; active = well fitted curve in the direction sought with a large enough effect; an effect the other way counts as inactive or inconclusive; note: % is set by controls: 0 for no effect and ±100 for the full control effect; nearly all actives have a fitted effect of over 55% in size)
Outline: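 HCT-116 p53RE-bla cells seeded 4,000/well; 5 h at 37 C; compound (DMSO) added; 16 h at 37 C; CellTiter-Glo added, 30 min RT; luminescence read.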

[18] = target: Bile acid receptor (Homo sapiens) (UniProt Q96RI1); test: qHTS assay for small molecule antagonists of farnesoid X receptor signaling (AID 588526); note: potency is the fitted concentration of half-maximal effect
Outline: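 Beta-lactamase reporter antagonist mode: HEK293T FXR-UAS-bla cells, titrated compound, CDCA stimulation, 16 h 37 C, CCF4 dye 2 h RT. Data normalized to CDCA 50 uM and DMSO; Hill-fit IC50.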

[19] = target: Bile acid receptor (Homo sapiens) (UniProt Q96RI1); test: qHTS assay for small molecule agonists of farnesoid X receptor signaling (AID 588527); conditions: HEK293T FXR-UAS-bla, beta-lactamase ratio, 16 h; activation: stronger effect = higher value;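 note: series mostly up to about 77 µM; 0% = vehicle basal and 100% = reference agonist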
Outline: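 FXR-UAS-bla HEK293T cells (10% dialyzed FBS) preincubated 5-7 h at 37 C, then compounds at up to 92 uM for 16 h at 37 C. CCF4 beta-lactamase read-out after 2 h RT. Normalized to chenodeoxycholic acid (100 uM) and DMSO; Hill fit gave EC50 and efficacy.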

[20] = target: Glucocorticoid receptor (Homo sapiens) (UniProt P04150); test: qHTS assay for small molecule agonists of glucocorticoid receptor signaling (AID 588532; active = well fitted curve in the direction sought with a large enough effect in the signal ratio, with a control signal flat; the % refers to the signal ratio;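 note: 100% = dexamethasone at 0.1 µM and 0% = DMSO only wells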); conditions: HeLa MMTV-bla, beta-lactamase ratio, agonist, 18 h; activation: stronger effect = higher value, percent of dexamethasone control, DMSO zero
Outline: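 Quantitative HTS using CellSensor MMTV-bla HeLa cells in charcoal/dextran-treated serum; compounds tested up to 92 uM. After 18 h at 37 C, CCF4 dye reported reporter induction.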

Bile acid receptor (Homo sapiens), sequence (Q96RI1 whole entry, looked up): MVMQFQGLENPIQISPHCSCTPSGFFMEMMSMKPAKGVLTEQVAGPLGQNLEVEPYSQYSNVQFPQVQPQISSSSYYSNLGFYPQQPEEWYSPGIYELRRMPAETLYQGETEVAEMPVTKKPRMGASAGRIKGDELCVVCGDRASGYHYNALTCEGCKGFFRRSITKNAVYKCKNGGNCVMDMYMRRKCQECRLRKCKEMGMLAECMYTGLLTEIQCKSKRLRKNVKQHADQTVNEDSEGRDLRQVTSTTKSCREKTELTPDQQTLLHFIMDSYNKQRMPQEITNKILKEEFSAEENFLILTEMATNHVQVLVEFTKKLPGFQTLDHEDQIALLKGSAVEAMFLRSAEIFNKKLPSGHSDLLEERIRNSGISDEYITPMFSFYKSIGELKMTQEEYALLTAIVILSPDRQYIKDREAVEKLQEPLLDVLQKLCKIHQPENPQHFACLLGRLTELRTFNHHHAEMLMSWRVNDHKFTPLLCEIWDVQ
Peroxisome proliferator-activated receptor delta (Homo sapiens), sequence (Q03181 whole entry, looked up): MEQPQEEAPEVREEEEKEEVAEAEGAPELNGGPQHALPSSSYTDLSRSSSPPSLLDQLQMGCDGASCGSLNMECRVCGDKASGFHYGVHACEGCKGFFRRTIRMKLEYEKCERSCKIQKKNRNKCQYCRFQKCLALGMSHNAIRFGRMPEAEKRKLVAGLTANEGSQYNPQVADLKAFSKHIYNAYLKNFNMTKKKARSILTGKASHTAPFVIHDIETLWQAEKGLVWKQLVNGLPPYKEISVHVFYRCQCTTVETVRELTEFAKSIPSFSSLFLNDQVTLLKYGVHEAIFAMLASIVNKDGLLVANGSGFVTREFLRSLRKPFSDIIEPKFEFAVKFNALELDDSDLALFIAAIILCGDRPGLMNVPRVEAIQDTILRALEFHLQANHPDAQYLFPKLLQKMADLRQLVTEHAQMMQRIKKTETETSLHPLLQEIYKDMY
Vitamin D3 receptor (Homo sapiens), sequence (P11473 whole entry, looked up): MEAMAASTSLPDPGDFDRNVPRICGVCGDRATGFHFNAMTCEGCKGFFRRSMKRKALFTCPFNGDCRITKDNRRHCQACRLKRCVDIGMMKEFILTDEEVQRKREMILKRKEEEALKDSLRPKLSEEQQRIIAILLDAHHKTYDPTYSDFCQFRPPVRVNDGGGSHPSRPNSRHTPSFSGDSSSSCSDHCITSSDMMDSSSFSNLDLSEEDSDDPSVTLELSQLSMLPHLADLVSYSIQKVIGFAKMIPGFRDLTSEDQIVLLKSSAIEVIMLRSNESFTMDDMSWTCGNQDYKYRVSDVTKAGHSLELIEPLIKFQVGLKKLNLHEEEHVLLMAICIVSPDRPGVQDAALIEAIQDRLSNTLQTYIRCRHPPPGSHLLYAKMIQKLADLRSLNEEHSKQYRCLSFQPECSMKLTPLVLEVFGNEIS
Peroxisome proliferator-activated receptor alpha (Homo sapiens), sequence (Q07869 whole entry, looked up): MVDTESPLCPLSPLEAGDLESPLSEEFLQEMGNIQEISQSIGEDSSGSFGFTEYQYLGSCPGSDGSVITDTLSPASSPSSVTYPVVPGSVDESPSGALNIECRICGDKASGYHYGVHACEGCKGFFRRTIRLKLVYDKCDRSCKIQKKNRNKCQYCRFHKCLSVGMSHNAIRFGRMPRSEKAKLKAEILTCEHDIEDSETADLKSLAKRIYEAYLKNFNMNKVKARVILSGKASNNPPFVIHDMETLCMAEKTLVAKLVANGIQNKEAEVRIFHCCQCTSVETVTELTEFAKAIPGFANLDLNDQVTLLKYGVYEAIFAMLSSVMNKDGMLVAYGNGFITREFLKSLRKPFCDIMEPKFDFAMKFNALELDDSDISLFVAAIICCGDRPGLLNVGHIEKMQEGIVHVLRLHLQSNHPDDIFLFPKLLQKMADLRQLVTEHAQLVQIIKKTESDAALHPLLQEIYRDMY
Retinoic acid receptor RXR-alpha (Homo sapiens), sequence (P19793 whole entry, looked up): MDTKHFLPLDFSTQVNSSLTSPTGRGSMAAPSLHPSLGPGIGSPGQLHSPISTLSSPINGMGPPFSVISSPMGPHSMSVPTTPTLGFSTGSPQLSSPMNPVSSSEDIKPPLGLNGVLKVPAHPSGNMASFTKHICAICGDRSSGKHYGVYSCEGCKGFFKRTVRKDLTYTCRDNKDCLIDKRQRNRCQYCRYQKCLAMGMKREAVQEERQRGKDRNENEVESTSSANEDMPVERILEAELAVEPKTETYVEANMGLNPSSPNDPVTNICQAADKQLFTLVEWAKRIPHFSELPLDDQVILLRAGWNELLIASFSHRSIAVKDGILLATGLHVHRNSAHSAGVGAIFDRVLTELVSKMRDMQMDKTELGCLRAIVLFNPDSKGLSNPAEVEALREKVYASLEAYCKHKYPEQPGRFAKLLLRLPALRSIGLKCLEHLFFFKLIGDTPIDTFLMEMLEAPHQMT
Thyroid hormone receptor beta (Homo sapiens), sequence (P10828 whole entry, looked up): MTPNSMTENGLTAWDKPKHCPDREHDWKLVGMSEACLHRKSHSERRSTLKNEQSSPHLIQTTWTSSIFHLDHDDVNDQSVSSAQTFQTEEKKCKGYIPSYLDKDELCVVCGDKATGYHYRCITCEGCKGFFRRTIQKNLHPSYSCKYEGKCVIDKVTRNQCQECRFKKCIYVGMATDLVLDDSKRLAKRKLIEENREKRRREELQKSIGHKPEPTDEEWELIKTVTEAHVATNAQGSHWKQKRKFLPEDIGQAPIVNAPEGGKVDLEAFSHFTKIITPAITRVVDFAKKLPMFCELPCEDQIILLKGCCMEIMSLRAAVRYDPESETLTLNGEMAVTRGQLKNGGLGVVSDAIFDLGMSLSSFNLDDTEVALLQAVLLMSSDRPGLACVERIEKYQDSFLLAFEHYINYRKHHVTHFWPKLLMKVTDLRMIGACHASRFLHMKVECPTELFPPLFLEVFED
Glucocorticoid receptor (Homo sapiens), sequence (P04150 whole entry, looked up): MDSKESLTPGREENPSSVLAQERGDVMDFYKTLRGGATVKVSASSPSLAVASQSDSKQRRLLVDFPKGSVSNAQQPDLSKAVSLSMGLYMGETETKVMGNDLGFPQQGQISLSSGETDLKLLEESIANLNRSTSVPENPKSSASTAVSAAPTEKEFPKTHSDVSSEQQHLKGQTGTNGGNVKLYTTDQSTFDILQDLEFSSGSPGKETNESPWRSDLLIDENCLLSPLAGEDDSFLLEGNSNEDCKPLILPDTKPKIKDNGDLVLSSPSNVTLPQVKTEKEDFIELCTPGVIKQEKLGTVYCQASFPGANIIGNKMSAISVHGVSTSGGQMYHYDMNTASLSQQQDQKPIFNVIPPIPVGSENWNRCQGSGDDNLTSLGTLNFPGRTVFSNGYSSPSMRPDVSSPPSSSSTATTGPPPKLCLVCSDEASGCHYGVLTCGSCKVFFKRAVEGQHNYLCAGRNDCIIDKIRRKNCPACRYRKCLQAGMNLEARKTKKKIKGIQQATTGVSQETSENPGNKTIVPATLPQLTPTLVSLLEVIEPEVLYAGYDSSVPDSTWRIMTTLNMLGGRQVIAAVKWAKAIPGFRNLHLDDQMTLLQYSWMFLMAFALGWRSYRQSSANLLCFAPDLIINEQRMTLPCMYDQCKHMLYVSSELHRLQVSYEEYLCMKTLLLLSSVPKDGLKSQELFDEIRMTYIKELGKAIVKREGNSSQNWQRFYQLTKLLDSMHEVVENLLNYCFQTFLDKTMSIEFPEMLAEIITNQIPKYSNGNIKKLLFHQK

C[N+]1(C)CCCCC1
inactive: outcome [1] | Potency [3] | outcome [4] | Potency [6] | Potency [7] | max response [9] 0.987% | activity change % (negative = inhibition) [10] 2.54% | activation [11] 0.391% | activation [12] 0.858% | max response [13] -0.937% | Potency [14] | max response [15] 4.82% | max response [16] -11.8% | Potency [17]
-2.65%: max response [8]
-14.2%: max response [2]
-8.78%: max response [5]

COc1cc(OC)nc(NC(=O)NS(=O)(=O)c2cc(NC=O)ccc2C(=O)N(C)C)n1
-3.56%: max response [5]
inactive: Potency [18] | activation [19] -1.24% | activation [20] -12.6% | outcome [1] | Potency [3] | outcome [4] | Potency [6] | Potency [7] | max response [9] 14.5% | activity change % (negative = inhibition) [10] -8.65% | activation [11] 1.99% | activation [12] -3.78% | max response [13] -4.09% | Potency [14] | max response [15] 11% | max response [16] -24.7%
-2.91%: max response [8]
-27.4%: max response [2]

O=C(NC(=O)c1c(F)cccc1F)Nc1cc(Cl)c(OC(F)(F)C(F)C(F)(F)F)c(Cl)c1F (stereo not drawn)
-6.84%: max response [8]
39.8%: max response [2]
inactive: Potency [18] | activation [19] 3.38% | outcome [1] | Potency [3] | outcome [4] | Potency [6] | Potency [7] | max response [9] 4.34% | activity change % (negative = inhibition) [10] 12.6% | activation [11] 4.04% | activation [12] 6.63% | max response [13] 6.43% | max response [15] -22% | max response [16] -24.3% | Potency [17]
23%: max response [5]

CC1(C)C(C(=O)OC(C#N)c2cccc(Oc3ccccc3)c2)C1(C)C (stereo not drawn)
inactive: outcome [1] | Potency [3] | outcome [4] | Potency [6] | max response [9] -14.5% | activity change % (negative = inhibition) [10] 2.17% | activation [11] 2.53% | activation [12] -0.509% | max response [13] -0.276% | Potency [14] | max response [15] -19.4% | max response [16] -11.3% | Potency [17]
-18.6%: max response [8]
-5.14%: max response [5]
27.8%: max response [2]

COC(=O)c1c(C(F)F)nc(C(F)(F)F)c(C2=NCCS2)c1CC(C)C
-95%: max response [2]
-11.1%: max response [8]
inactive: Potency [3] | outcome [4] | Potency [7] | max response [9] -17.3% | activity change % (negative = inhibition) [10] -8.88% | activation [11] -2.57% | activation [12] 2.1% | max response [13] -1.35% | max response [15] 1.66% | max response [16] -8.01% | Potency [17]

O=[As](O)(O)O
-18.2%: max response [5]
6.63%: max response [2]
inactive: Potency [18] | activation [19] -0.515% | activation [20] -5.56% | Potency [3] | outcome [4] | Potency [6] | Potency [7] | activity change % (negative = inhibition) [10] -13.2% | activation [11] -0.92% | activation [12] -0.386% | max response [13] 0.0106% | max response [15] -8.77% | Potency [17]
-3.47%: max response [8]

CCCOc1nn(C(=O)NS(=O)(=O)c2ccccc2C(=O)OC)c(=O)n1C
inactive: activation [20] -2.11% | outcome [1] | Potency [3] | outcome [4] | Potency [7] | max response [9] -2.92% | activity change % (negative = inhibition) [10] 10.6% | activation [11] -2.67% | activation [12] 0.148% | max response [13] 0.0457% | max response [15] -11.6% | max response [16] -4.57%
41%: max response [2]
-18%: max response [8]

CCCCOC(=O)c1ccccc1C(=O)O
2.69%: max response [8]
inactive: Potency [18] | activation [19] -1.61% | outcome [1] | Potency [3] | Potency [6] | Potency [7] | max response [9] 13.7% | activity change % (negative = inhibition) [10] 6.47% | activation [11] 1.8% | activation [12] -4.01% | max response [13] 0.528% | Potency [14] | max response [15] 18.5% | max response [16] 6.89%
-15.3%: max response [5]
23.7%: max response [2]

COc1cc(OC)nc(NC(=O)NS(=O)(=O)c2ncccc2C(F)(F)F)n1
-4.69%: max response [5]
-9.13%: max response [8]
-12.7%: max response [2]
inactive: Potency [18] | activation [19] -0.618% | activation [20] -18.1% | outcome [1] | Potency [3] | Potency [6] | Potency [7] | max response [9] 2.48% | activation [11] -0.0953% | activation [12] 1.17% | max response [13] -1.83% | Potency [14] | max response [15] -1.73% | max response [16] -6.81% | Potency [17]

CNC(=O)N(C)c1nc2ccccc2s1
active: Potency [12] 44.7 µM
0.29%: max response [8]
-6.4%: max response [5]
inactive: Potency [18] | activation [19] 4.82% | outcome [1] | outcome [4] | Potency [6] | max response [9] -2.41% | activity change % (negative = inhibition) [10] 9.18% | activation [11] 0.981% | max response [13] -2.93% | max response [15] -8.17% | max response [16] -16.4% | Potency [17]

CO/N=C(/C1=NOCCO1)c1ccccc1Oc1ncnc(Oc2ccccc2Cl)c1F
inactive: activation [19] 7.75% | activation [20] -11.9% | activation [11] 4.67% | max response [13] 18.3% | Potency [14] | max response [15] 16.2% | max response [16] 6.13%
active: Potency [18] 35.5 µM

O=P(OCC(Br)CBr)(OCC(Br)CBr)OCC(Br)CBr (stereo not drawn)
inactive: Potency [3] | Potency [7] | activity change % (negative = inhibition) [10] -25.3% | max response [13] -0.385% | max response [15] -25.3% | Potency [17]
-17.7%: max response [2]
